# Data as given in PubChem BioAssay (NCI).
# This is part of a sample that, as a whole, favours compounds with a hit. Of some 83,000 tested, about 20% had one in any assay.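 Each cell line was grown in a 96-well plate and treated with one concentration of compound for 48 hours. Values below 10 were considered active.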 Unmarked numbers belong to inactive results. The source made the active and inactive calls.
# Key:
# Assay in all cases: NCI-60 one-dose screen, 48 h (100 = growth as untreated, 0 = no growth, -100 = all killed)
# Conditions in all cases: 10 µM unless noted
# RPMI-8226 leukemia = test system: RPMI-8226 leukemia
# OVCAR-8 ovarian = test system: OVCAR-8 ovarian
# OVCAR-5 ovarian = test system: OVCAR-5 ovarian
# OVCAR-4 ovarian = test system: OVCAR-4 ovarian
# SK-OV-3 ovarian = test system: SK-OV-3 ovarian
# IGROV1 ovarian = test system: IGROV1 ovarian
# OVCAR-3 ovarian = test system: OVCAR-3 ovarian
# HS 578T breast = test system: HS 578T breast
# NCI/ADR-RES ovarian = test system: NCI/ADR-RES ovarian
# T-47D breast = test system: T-47D breast
# BT-549 breast = test system: BT-549 breast
# MDA-MB-435 melanoma = test system: MDA-MB-435 melanoma
# SW-620 colon = test system: SW-620 colon
# MCF7 breast = test system: MCF7 breast
# HCT-116 colon = test system: HCT-116 colon
# KM12 colon = test system: KM12 colon
# HCC-2998 colon = test system: HCC-2998 colon
Structure (SMILES),growth (RPMI-8226 leukemia),growth (OVCAR-8 ovarian),growth (OVCAR-5 ovarian) [%],growth (OVCAR-4 ovarian),growth (SK-OV-3 ovarian),growth (IGROV1 ovarian),growth (OVCAR-3 ovarian),growth (HS 578T breast) [%],growth (NCI/ADR-RES ovarian) [%],growth (T-47D breast),growth (BT-549 breast),growth (MDA-MB-435 melanoma),growth (SW-620 colon),growth (MCF7 breast),growth (HCT-116 colon),growth (KM12 colon),growth (HCC-2998 colon)
CN[C@@]12CC3(C=CC(=O)C=C3)O[C@]1(Cc1ccc(OC)cc1)N(C)C(=O)N2,17.2%,6.34% (active),33.1,60.9%,108%,55.3%,17.3%,106,61.7,47.8%,44.3%,31.4%,24.6%,16.4%,4.01% (active),98.2%,
C=C1CCC2C3(C)COC(c4ccc(SC)cc4)OC3CCC2(C)C1C/C=C1/C(=O)OCC1O (stereo not drawn),11.6%,34.9%,79.1,59.1%,96.3%,99.2%,71.4%,102,49.8,23.6%,64.6%,61.3%,10.6%,27.7%,11.2%,44.3%,90.5%
O=C(/C=C/c1cc2ccccc2[nH]c1=O)/C=C/c1cc2ccccc2[nH]c1=O,-16.8% (active),4.07% (active),15.6,38.3%,8.82% (active),-23.6% (active),-58% (active),19.9,57.2,15.2%,-45.5% (active),-41.6% (active),-39.5% (active),-42.3% (active),-71.1% (active),-83.7% (active),-88.9% (active)
O=C1C=CC(=O)c2c1nc1n2CCCC1,116%,92%,112,101%,92.5%,103%,21%,73.1,89.6,86.7%,95.2%,-68.5% (active),62.3%,57.8%,91.9%,75%,57.6%
O=C(O)c1ccc(=O)[nH]n1,107%,103%,104,113%,106%,137%,115%,111,109,105%,106%,112%,102%,97.2%,106%,123%,
NC(=S)N/N=C/c1cc(-c2cccc(N)c2)ccn1,12.2%,21.6%,46.1,47.3%,27.5%,16%,40.8%,38.1,21.2,10.8%,55.4%,32.9%,35.6%,21.9%,28.4%,30%,
CC(=O)Oc1ccc(Nc2c3ccccc3nc3ccccc23)cc1,-16.2% (active),-58.9% (active),18,13.8%,3.92% (active),-11.8% (active),9.24% (active),25.1,23.8,7.4% (active),55.2%,8.19% (active),3.73% (active),3.91% (active),14%,18.1%,
O=C(CCN1CCOCC1)Nc1ccc(Cn2nnc3c2C(=O)c2nnn(Cc4ccc(NC(=O)CCN5CCOCC5)cc4)c2C3=O)cc1,5.5% (active),45.6%,110,-81.4% (active),95.4%,-19.8% (active),-1.65% (active),44.9,109,-3.09% (active),29.6%,-76.2% (active),30.7%,-56.3% (active),-15.6% (active),43%,-7.48% (active)
COc1ccc2[nH]c(=O)c(/C=C/C(=O)c3ccc(Nc4nccc(-c5ccc6ccccc6c5)n4)cc3)cc2c1,105%,100%,104,131%,105%,98.9%,105%,98.8,99.2,97.2%,98.9%,108%,97.1%,92.8%,91.1%,93.3%,104%
CC1=N/C(=C\c2cccc(Br)c2)C(=O)O1,108%,105%,106,110%,102%,106%,103%,107,107,97.3%,109%,107%,104%,102%,103%,106%,111%
Nc1ccc(Nc2nccc(-c3ccc4ccccc4c3)n2)cc1,29.7%,48.2%,69.1,56.4%,60.7%,38.2%,46.9%,43.1,18.4,57.1%,57.7%,8.53% (active),33.1%,19%,26.2%,27.2%,71.9%
